# Test results from PubChem BioAssay (Tox21).
# Records with an inconclusive call do not appear. A number with no mark means an inactive call. Activity calls are given as the source filed them. Calls come from the whole dose curve; as a rule, active = well fitted cell-killing curve with a large enough effect in the repeat runs; inconclusive = weak or mixed curves, or effect the other way; inactive = flat fitted curve, though single readings scatter.
# Experiment: qHTS assay to identify small molecule antagonists of the estrogen receptor alpha (ER-alpha) signaling pathway using the BG1 cell line in the presence of 0.1 nM 17-beta-estradiol - cell viability counter screen (AID 1259241); note: nearly all actives have a fitted effect of over 40% in size
# Settings: VM7Luc4E2 (BG1) viability, CellTiter-Fluor protease, 22 h, 0.1 nM estradiol agonist added; series mostly up to 92.4 µM; activity change, negative = cytotoxicity: at the top concentration
# From the text: National Center for Advancing Translational Sciences [NCATS]
# NIH Chemical Genomics Center [NCGC]
# U.S. Environmental Protection Agency [EPA]
# National Institutes of Environmental Health Sciences [NIEHS]
# National Toxicology Program [NTP]
# U.S. Food and Drug Administration [FDA]
# Estrogen receptor (ER), a member of the nuclear hormone receptor plays an important role in development, metabolic homeostasis and reproduction. Two subtypes of ER, ER-alpha and ER-beta, have similar expression patterns with some uniqueness in both types. Endocrine disrupting chemicals (EDCs) and their interactions with steroid hormone receptors like ER causes disruption of normal endocrine function. Therefore, it is important to understand the effect of environmental chemicals in ER signaling pathway. For identifying ER antagonists, VM7Luc4E2 cell line was used to screen against Tox21 compound libraries.
# VM7Luc4E2 cell line (provided by Denison MS, University of California) endogenously express full-length ER-alpha and is stably transfected with a plasmid containing four estrogen responsive elements (ERE) upstream of a luciferase reporter gene. The current screening for identification of ER-alpha inhibitors against Tox21 compound libraries used lower concentration (0.1 nM) of 17beta-Estradiol as a stimulator. The cytotoxicity of the Tox21 compound libraries against VM7Luc4E2 cell line was tested by measuring live-cell protease activity using CellTiter-Fluor assay in the same wells.
# Tox21 Assay Protocol Summary:
# VM7Luc4E2 cells were cultured in phenol red free assay medium containing 10% charcoal stripped FBS for 5 days prior to the assay. The cells were dispensed at 4,000 cells/well in 4 uL of assay medium into white wall/solid-bottom 1536-well plates (Corning Life Sciences, Corning, NY) using a Multidrop Combi (ThermoFisher Scientific, Waltham, MA) dispenser. After the assay plates were incubated at 37C and 5% CO2 for 24 hr, 23 nL of compounds dissolved in DMSO, positive controls or DMSO only was transferred to the assay plates by a Pintool station (Kalypsys, San Diego, CA). The transfer of compounds was followed by the addition of 1 uL of 0.1 nM (final concentration) agonist (17beta-Estradiol)/assay medium using a Flying Reagent Dispenser (FRD, Aurora Discovery, San Diego, CA). The plates were incubated at 37C and 5% CO2 for 22 hr. For cytotoxicity assay, 1 uL of CellTiter-Fluor reagent (Promega Corporation, Madison, WI) was added to each well using the FRD and after 30 min incubation at 37C and 5% CO2, The fluorescence intensity was measured using ViewLux plate reader (PerkinElmer, Shelton, CT).
# % is set by controls: 0 for no effect and ±100 for the full control effect; potency is the fitted concentration of half-maximal effect.
Structure (SMILES),"activity change, negative = cytotoxicity",Potency
S=C=NCCc1ccccc1,-8.13%,
CC1CN1 (stereo not given),2.53%,
Clc1ccc(C2(Cn3cncn3)OCCO2)c(Cl)c1,1.77%,
Fc1ccc(C(OCCN2CCN(CCCc3ccccc3)CC2)c2ccc(F)cc2)cc1,,29.8 µM (active)
O=[N+]([O-])c1ccc(Cl)c(Cl)c1Cl,-1.95%,
C[C@@H]1CC2=CC(=O)CC[C@@H]2[C@H]2CC[C@@]3(C)[C@@H](CC[C@]3(C)O)[C@@H]21,-15.5% [at 42.5 µM],
COP(=S)(NC(C)C)Oc1ccc(C)cc1[N+](=O)[O-] (stereo not given),-11.5%,
O=C(NC(=O)c1ccccc1Cl)Nc1ccc(OC(F)(F)F)cc1,-0.388%,
CC1(C)C(C=C(Cl)Cl)C1C(=O)OC(C#N)c1ccc(F)c(Oc2ccccc2)c1 (stereo not given),-2.22%,
Nc1cc(Cl)ccc1Cl,11.5%,
CCCN,15%,
N#CSCc1ccccc1,-3.19%,
CCC[CH2][Sn]([CH2]CCC)([CH2]CCC)[CH2]CCC,,19.3 µM (active)
Cc1cccc(Cc2cnc[nH]2)c1C,-7.09% [at 42.5 µM],
CSC(C)(C)/C=N/O,8.69%,
Cc1ccn2nc(S(=O)(=O)Nc3c(F)cccc3F)nc2n1,4.44%,
N#CCCl,-10.5%,
CCCCC/C=C\C/C=C\C/C=C\C/C=C\CCCC(=O)NCC(=O)O,-2.49% [at 42.5 µM],
O=S(=O)(NS(=O)(=O)C(F)(F)F)C(F)(F)F,-0.117%,
CN/C(=N\[N+](=O)[O-])NCc1cnc(Cl)s1,1.37%,

Structure (SMILES),"activity change, negative = cytotoxicity",Potency
O=C(O)[C@H](O)[C@@H](O)C(=O)O,0.553%,
CC[C@H](C)[C@H]1O[C@]2(C=C[C@@H]1C)C[C@@H]1C[C@@H](C/C=C(\C)[C@@H](O[C@H]3C[C@H](OC)[C@@H](O[C@H]4C[C@H](OC)[C@@H](NC)[C@H](C)O4)[C@H](C)O3)[C@@H](C)/C=C/C=C3\CO[C@@H]4[C@H](O)C(C)=C[C@@H](C(=O)O1)[C@]34O)O2,,15.4 µM (active)
C=CC(=O)[O][Sn]([CH2]CCC)([CH2]CCC)[CH2]CCC,,27.3 µM (active)
Cc1cc2c3c(c1)C(c1ccccc1)=N[C@@H](NC(=O)c1ccncc1)C(=O)N3CC2,4.44%,
[O-][Cl+3]([O-])([O-])O,0.716%,
Clc1cc(Cl)c(-c2cc(Cl)c(Cl)cc2Cl)cc1Cl,7.22% [at 42.5 µM],
CCC1COC(Cn2cncn2)(c2ccc(Cl)cc2Cl)O1 (stereo not given),1.19%,
C#CCO,8.4%,
CN(C)c1ccc(N)cc1,,47.4 µM (active)
O=Cc1ccccc1,-11.4%,
Oc1cc(Cl)c(Cl)c(Cl)c1Cl,-3.21%,
CC[C@]1(O)CC[C@H]2[C@@H]3CCC4=CCCC[C@@H]4[C@H]3CC[C@@]21C,5.74% [at 42.5 µM],
CCC1(CC)C(=O)N=C(O)NC1=O,-1.11%,
COP(=S)(OC)Oc1nc(Cl)c(Cl)cc1Cl,-0.64%,
CCN(CC)C(=O)N[C@@H]1C=C2c3cccc4[nH]cc(c34)C[C@@H]2N(C)C1,-9.42% [at 42.5 µM],
COP(=O)(OC)O/C(=C\Cl)c1cc(Cl)c(Cl)cc1Cl,3.07%,
CC(Cc1ccc2c(c1)OCO2)NO (stereo not given),-2.72%,
COc1ccc(Cc2nccc3cc(OC)c(OC)cc23)cc1OC,-24% [at 42.5 µM],
O=S1OCC2C(CO1)C1(Cl)C(Cl)=C(Cl)C2(Cl)C1(Cl)Cl (stereo not given),,inactive
COc1nc(C)nc(NC(=O)NS(=O)(=O)c2ccccc2Cl)n1,12.8%,
